From PubChem BioAssay
HPGD block: blocks human HPGD enzyme activity. P15428. AID 894. purified HPGD, NADH fluorescence kinetic, PGE2 substrate. Potency, µM, without a hit: at the top dose activity change, negative = inhibition, most hits filed as inhibitors. 150,000 compounds, 4.3% hits; active = well fitted inhibition curve with a large enough effect, not every such curve was filed as active; inconclusive = small, poorly fitted or top-dose-only effect, or another doubt; inactive = no such curve, though single readings can be large or run the other way
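NADH formation kinetics: reaction with 30 uM PGE2 and 1 mM NAD+ (final), 20 nM enzyme, Tris-HCl pH 8 with Tween 20, after 15 min compound preincubation at room temperature. Fluorescence change, last versus first of five reads.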
Tau fluor cs: counter-screen for tau fibril formation inhibitors; tau K18 P301L Alexa594 fluorescence, heparin fibrillization; Potency, µM (top dose mostly 57.7 µM), without a hit: top-dose activity change, negative = decrease; 280,000 compounds, 0.93% hits; AID 1463; also: nearly all actives have a fitted effect of over 55% in size
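Human K18 P301L tau (15 uM unlabeled plus 0.24 uM Alexa 594-labeled, final) in 100 mM sodium acetate pH 7 was mixed with compound and 20 uM heparin and incubated 6 hr at 37 C.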
ALDH1A1 block: ALDH1A1 (human) enzyme inhibition. Potency, µM (highest dose often 75.3 µM), inactives show top-dose activity, negative = inhibition, usual class: inhibitors. 220,000 compounds, 7.3% hits. P00352. Purified ALDH1A1, NADH fluorescence, propionaldehyde substrate; active = well fitted inhibition curve with a large enough effect, not every such curve was filed as active; inconclusive = small, poorly fitted or top-dose-only effect, or another doubt; inactive = no such curve, though single readings can be large or run the other way;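 also: plate controls were no enzyme wells and a reference inhibitor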
Target sequence (P00352 whole entry, looked up): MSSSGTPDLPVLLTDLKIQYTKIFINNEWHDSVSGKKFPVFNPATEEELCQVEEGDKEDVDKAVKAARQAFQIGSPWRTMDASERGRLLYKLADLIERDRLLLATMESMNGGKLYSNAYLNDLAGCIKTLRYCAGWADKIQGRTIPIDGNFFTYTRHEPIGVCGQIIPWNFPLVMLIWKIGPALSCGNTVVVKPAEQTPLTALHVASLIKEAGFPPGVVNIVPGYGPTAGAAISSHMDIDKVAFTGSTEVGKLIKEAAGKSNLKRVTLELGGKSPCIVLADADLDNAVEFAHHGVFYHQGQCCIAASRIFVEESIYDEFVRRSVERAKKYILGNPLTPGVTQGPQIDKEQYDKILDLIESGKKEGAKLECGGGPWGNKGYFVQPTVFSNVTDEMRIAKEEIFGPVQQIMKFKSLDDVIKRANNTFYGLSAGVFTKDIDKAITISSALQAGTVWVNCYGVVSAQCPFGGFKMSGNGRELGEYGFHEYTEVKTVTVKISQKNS
Tau ThT inhib: blocks human tau fibril formation measured by thioflavin T; P10636; recombinant tau K18 P301L, heparin-induced fibrillization, ThT fluorescence; Potency, µM (highest dose often 57.4 µM), inactives show at the top dose activity, negative = inhibition, usual class: inhibitors; 270,000 compounds, 2.1% hits; also: nearly all actives have a fitted effect of over 55% in size
Target sequence (P10636 561-689 P618L limits assumed): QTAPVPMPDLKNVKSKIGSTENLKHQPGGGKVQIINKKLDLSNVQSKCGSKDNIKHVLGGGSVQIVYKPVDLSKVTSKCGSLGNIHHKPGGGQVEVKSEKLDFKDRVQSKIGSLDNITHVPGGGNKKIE
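Fibril formation assay: tau K18 P301L at 15 uM with trace Alexa 594 label, heparin inducer 20 uM, pH 7 sodium acetate buffer, 37 C for 6 hr; endpoint ThT signal.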
Tau fibril FP: blocks human tau fibril formation measured by polarization; P10636; K18 P301L tau heparin fibrillization, Alexa594 FP, 6 h; Potency, µM (highest dose often 57.7 µM), for the others: at the highest dose activity, negative = inhibition, hits mostly inhibitors; 280,000 compounds, 0.39% hits; AID 1468; also: nearly all actives have a fitted effect of over 55% in size
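Human tau K18 […] P301L fragment, 15 uM unlabeled plus 0.24 uM Alexa 594-labeled tau (final), with compound and 20 uM heparin in 100 mM sodium acetate pH 7; 6 hr at 37 C, then Alexa 594 FP read.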
NPSR antag: neuropeptide S receptor (human) antagonism, cAMP; 220,000 compounds, 1% hits; CHO-NPSR cells, cAMP TR-FRET, antagonist mode; Potency, µM (top dose mostly 38.3 µM), for the others: at the top dose activity change, negative = inhibition, usual class: inhibitors; also: nearly all actives have a fitted effect of over 50% in size
* marks the source's active call; other numbers are inactive results; ? = inconclusive; · = no result given; [ ] = dose if it differs, or a comment. In the library only some 9.5% were active in any assay of this set; here they are far more common. Unless noted, calls follow the shape of the dose curve; as a rule, active = well fitted curve in the direction sought with a large enough effect; inconclusive = small, poorly fitted or top-dose-only effect, or another doubt; inactive = no such curve, though single readings can be large; an effect the other way counts as inactive or inconclusive. Unless noted, % is scaled to controls: 0 for no effect and ±100 for the full control effect; potency is read from the fitted curve at half-maximal effect.

SMILES | HPGD block | Tau fluor cs | ALDH1A1 block | Tau ThT inhib | Tau fibril FP | NPSR antag
COc1ccc(Nc2cc(C)nc3nc(C)nn23)cc1Cl | -26.6% | -4.0% | 3.5% | -2.5% | 4.5% | -9.8%[46.1 µM]
CCOc1ccccc1CNC(=O)c1cc2c(=O)n(Cc3ccccc3)ccc2nc1C | · | 2.7% | · | -7.0% | 4.3% | ·
O=C(/C=C/c1ccccc1)Oc1cccc(C(=S)N2CCOCC2)c1 | · | -22.1% | 4.47µM* | ? | 1.2% | 30.8%
COc1cccc(C(=O)Nc2nc(-c3ccncc3)cs2)c1 | · | -4.2% | 20µM* | ? | 10.0% | 12.3%
COc1ccc(C(=O)CSc2nc3ccccc3n2CC(=O)c2ccccc2)cc1 | -4.9% | ? | 25.1µM* | ? | -5.1% | ?
CCC1CN(C(=O)N2CCC(C(=O)NCc3ccc(N(C)C)cc3)CC2)c2ccccc2O1 (stereo not drawn) | · | -17.7% | · | -16.3% | 8.6% | ·
CC(=O)c1cccc(NC(=O)Nc2ccc(C(=O)N3CCOCC3)cc2)c1 | 12.6µM* | -2.5% | ? | 10.3% | -10.5% | -7.5%[46.1 µM]
C[C@H](NS(=O)(=O)c1ccccc1)C(=O)OCC(=O)NC(=O)Nc1ccc2c(c1)OCCO2 | -12.8% | 10.3% | 14.1µM* | 10.8% | 0.1% | 6.2%
COc1ccc(/C=N/N=C2/NC(=O)CC(C(=O)O)S2)cc1 (stereo not drawn) | -11.6% | 8.0% | 9.1% | 2.4% | 8.4% | 9.4%
COc1ccc(C)cc1NC(=O)C(OC(=O)c1ccc([N+](=O)[O-])o1)c1ccccc1 (stereo not drawn) | -14.3% | -12.0% | 17.8µM* | -0.5% | 7.7% | -9.5%
Clc1ccc(-c2nnc(-c3ccccc3Cl)o2)cc1 | · | -8.5% | ? | -5.3% | -7.6% | -25.0%[46.1 µM]
CC(CNC(=S)Nc1cc(F)cc(F)c1)CSc1ccc(Cl)cc1 (stereo not drawn) | · | ? | ? | 5.0% | 28.2µM* | ?
CCCc1cc(=O)[nH]c2nnc(SCC(=O)Nc3cccc(C)c3)n12 | · | -10.7% | · | -9.9% | -6.7% | ·
CCOc1ccc(CCNC(=O)c2cn(-c3ccc(OC)cc3)c(=O)c3ccccc23)cc1OCC | · | 5.5% | · | -2.1% | -0.7% | ·
CN(C)c1ccc(S(=O)(=O)NCC(=O)OCC(=O)Nc2cccc(Cl)c2)cc1[N+](=O)[O-] | 3.4% | -18.9% | 7.94µM* | ? | -10.6% | 18.5%
O=C(CN1CCSCC1)N1CCc2[nH]c3ccc(Br)cc3c2C1 | -5.5% | ? | 15µM* | ? | 3.5% | -4.1%[46.1 µM]
Cc1c(NS(=O)(=O)c2ccc(C(C)(C)C)cc2)c(=O)n(-c2ccccc2)n1C | · | 0.5% | · | -0.8% | -7.0% | ·
COC(=O)C/C=C\[C@@H](C)[C@@H](/C=N\O[C@@H](C)CN1CCCc2nc(C)c(C)cc21)NS(=O)(=O)c1ccc(C)cc1 | · | -8.7%[11.6 µM] | ? | -4.1%[11.5 µM] | -0.4%[11.6 µM] | ·
O=[N+]([O-])c1ccc2c(c1N1CCCCC1)=NC1(CCCCC1)[N+]=2[O-] | · | ? | · | 12.6µM* | ? | ?
O=C(CN1CCCCCC1=O)N1CCN(S(=O)(=O)c2cccs2)CC1 | · | -4.1% | 11.4% | -0.8% | -1.5% | 6.7%
COc1cc(/C=N/Nc2nc3ccccc3o2)cc(OC)c1O | -23.3% | ? | 0.0% | 14.1µM* | 7.9% | -7.2%[46.1 µM]
CCOC(=O)N1CCN(C(=O)CN(c2cc(Cl)ccc2OC)S(=O)(=O)c2ccccc2)CC1 | -5.2% | -3.4% | 25.1µM* | -5.3% | 4.0% | -17.3%[46.1 µM]
Cn1ncc(Br)c1C(=O)N/N=C/c1ccc(OS(=O)(=O)c2ccccc2)cc1 | -7.6% | ? | 25.1µM* | ? | -9.8% | 4.7%[46.1 µM]
C#CCCCO/N=C1/C[C@@H](O)[C@@H](O)[C@@H]2[C@@H]3C(=O)N(CC)C(=O)[C@H]3CC[C@H]12 | · | 1.5%[11.6 µM] | 1.7%[13.5 µM] | -0.3%[11.5 µM] | 7.9%[11.6 µM] | ·
CN(C)c1ccc(C(C#N)c2ccc(Cl)cc2)nn1 (stereo not drawn) | · | 8.3% | -7.2% | 1.3% | -0.4% | -2.5%
SMILES | HPGD block | Tau fluor cs | ALDH1A1 block | Tau ThT inhib | Tau fibril FP | NPSR antag
O=C(CSC1=NCCS1)Nc1cccc2ccccc12 | 14.1µM* | -17.1% | ? | ? | -3.3% | -9.2%[46.1 µM]
CC1Cc2ccccc2N1S(=O)(=O)c1cnc[nH]1 (stereo not drawn) | -7.8% | 0.3% | 8.9% | 9.2% | 2.7% | 0.7%[46.1 µM]
CC(=O)c1cccc(CN2CCCC(CCC(=O)NCc3ccc(C)o3)C2)c1 (stereo not drawn) | · | -8.9% | ? | ? | -12.6% | -19.2%
COc1cc(OC)cc(C(=O)/C=C2\Sc3ccccc3N2C)c1 | · | -22.3% | ? | ? | -12.8% | ?
COc1ccc(NC(=O)C2CC(=O)n3ncnc3N2)cc1 (stereo not drawn) | -6.7% | -4.0% | 2.8% | -6.6% | 3.0% | 6.7%[46.1 µM]
Cc1ccc(C(CCN(Cc2ccccc2)C(=O)c2ccco2)c2ccco2)cc1 (stereo not drawn) | ? | -1.9% | 20µM* | ? | -1.6% | -55.5%
CCc1ccc(NC(=O)CN2C(C(=O)OC)=C(c3ccccc3)c3ccccc3S2(=O)=O)cc1 | · | ? | · | -4.4% | ? | ·
O=C(Nc1ccccc1)Nc1cccc(Cl)c1 | -14.1% | ? | 2.6% | 10.2% | ? | -9.2%[46.1 µM]
Cc1ccc(C(NC(=O)N2CCN(C)CC2)C(Cl)Cl)cc1F (stereo not drawn) | · | 7.1% | ? | 2.6% | 5.8% | 13.2%
CCc1ccc(-c2csc3[n+]2CCN3C(C)=O)cc1 | 14.1µM* | -19.7% | ? | 25.1µM* | ? | -7.6%[46.1 µM]
O=C(CSc1nccc(=O)[nH]1)N1N=C2/C(=C/c3ccco3)CCCC2C1c1ccco1 (stereo not drawn) | · | -12.0% | 14.1µM* | ? | ? | -28.3%
CN(C(=O)COC(=O)CCc1c[nH]c2ccccc12)C(c1ccccc1)c1ccccc1 | -20.7% | ? | 2.9% | 19.4% | 0.8% | ?
CC(C)CCNC(=O)NC(=O)COc1c(F)c(F)cc(F)c1F | -12.5% | -10.6% | -12.4% | -1.8% | -0.3% | 1.7%[46.1 µM]
CC(C)c1nc2ccc(C(=O)Nc3ccccc3F)cc2o1 | · | -0.4% | · | -6.2% | -1.4% | ·
Cc1ccc(S(=O)(=O)Oc2ccccc2/C=C2\SC(=O)NC2=O)cc1 | · | -2.5% | 12.6µM* | 5.2% | 0.7% | -39.4%
O=C(/C=C/Nc1ccccc1O)c1ccco1 | · | -26.0% | · | 12.6µM* | -6.8% | -3.4%
O=c1[nH]c(/C(Cl)=C/c2cc(Cl)ccc2O)nc2cc(Cl)ccc12 | 8.91µM* | ? | 6.8% | ? | 3.2% | -13.1%
CCOC(=O)CCCCC(=O)c1[nH]c(=O)[nH]c1CSc1nnc2c3cc(Br)ccc3n(C)c2n1 | · | -3.5% | 0.631µM* | -1.0% | -1.1% | -28.6%
COc1ccc(NC(=O)CN2CCN(CC(=O)Nc3ccccc3Cl)CC2)cc1 | -0.9% | 1.4% | 8.91µM* | -2.8% | ? | 0.2%[46.1 µM]
CC1(C)CC(=O)C2=C(C1)N(c1cccnc1)C(N)=C(C#N)C2c1cccs1 (stereo not drawn) | -26.1% | -19.6% | 22.4µM* | 20µM* | ? | -8.5%
Cc1ccccc1N1C(S)=C(C#N)C(=O)NC1c1ccco1 (stereo not drawn) | · | -21.6% | ? | 25.1µM* | ? | -25.5%
